Experimental findings from PubChem BioAssay (NCI) are described below.

Test systems include HCT-15 colon; HT29 colon; SNB-75 CNS; SNB-19 CNS; PC-3 prostate; SK-MEL-5 melanoma; UACC-62 melanoma; LOX IMVI melanoma; SK-MEL-28 melanoma; SK-MEL-2 melanoma; EKVX NSCLC; SN12C renal; UO-31 renal; TK-10 renal; ACHN renal; CAKI-1 renal; CCRF-CEM leukemia; MOLT-4 leukemia; A498 renal.
Holding throughout (test): NCI-60 one-dose screen, 48 h (100 = growth as untreated, 0 = no growth, -100 = all killed)
Common to all, as to conditions: 10 µM unless noted

The panel holds about 83,000 compounds, 20% with a hit somewhere; the sample as a whole holds those more often.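 In brief: 96-well plates, 48 h treatment, single concentration, percent growth endpoint.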 A number with no mark means an inactive call. Calls of active or inactive are those of the source. How the source made its calls: active means growth percent below 10; inactive means the rest.

In the case of `Cc1[nH]n(-c2cccc(Cl)c2)c(=O)c1/C=C1\C=Nc2ccc(Br)cc21`, the growth was 59.2% with HCT-15 colon; 11.1% in the experiment with HT29 colon; -13.5% (active) in the experiment on SNB-75 CNS; 78.1% in the experiment with SNB-19 CNS; 31.2% with PC-3 prostate; 60.4% in the experiment with SK-MEL-5 melanoma. In addition, the growth is 37.4% in the experiment with UACC-62 melanoma; 4.2% (active) in the experiment with LOX IMVI melanoma; 71.2% in the experiment with SK-MEL-28 melanoma; 73.4% in the experiment on SK-MEL-2 melanoma; 41.1% in the experiment on EKVX NSCLC; 3.46% (active) in the experiment on SN12C renal. For the same compound, the growth in the experiment on UO-31 renal was -9.91% (active); in the experiment on TK-10 renal, -51.3% (active); with ACHN renal it was 11.6%; in the experiment with CAKI-1 renal, 22.4%; in the experiment on CCRF-CEM leukemia, 6.42% (active); with MOLT-4 leukemia, 26.9%.

As for `CCc1c(Nc2ccc(C)cc2)[nH]c(N)nc1=S`, the growth in the experiment on HCT-15 colon was 99.7%; in the experiment with HT29 colon, 103%; with SNB-75 CNS it was 93.5%; in the experiment with SNB-19 CNS, 98.3%; with PC-3 prostate it was 107%; in the experiment with SK-MEL-5 melanoma, 101%. In addition, the growth was 93.8% in the experiment on UACC-62 melanoma; 105% in the experiment on LOX IMVI melanoma; 104% with SK-MEL-28 melanoma; 103% in the experiment with SK-MEL-2 melanoma; 84.9% in the experiment with EKVX NSCLC; 98.4% in the experiment with SN12C renal. In addition, the growth in the experiment on UO-31 renal is 91.5%; in the experiment with TK-10 renal, 111%; with ACHN renal, 98%; in the experiment with CAKI-1 renal, 89.8%; with CCRF-CEM leukemia it was 107%; with MOLT-4 leukemia, 110%.

On to `CC(C)Cc1ccc(C(C)C(=O)NCc2ccc(Cn3c(=O)sn(-c4ccc(Cl)cc4)c3=O)cc2)cc1` (stereo not given), for which the growth in the experiment with HCT-15 colon is 83.2%; with HT29 colon, 75.6%; in the experiment on SNB-75 CNS it was 79.4%; in the experiment with SNB-19 CNS, 83.9%; with PC-3 prostate it was 82.8%; with SK-MEL-5 melanoma it was 94.1%. The growth in the experiment with UACC-62 melanoma was 66.4%; in the experiment on LOX IMVI melanoma, 76.1%; with SK-MEL-28 melanoma, 77%; with SK-MEL-2 melanoma it was 107%; in the experiment with EKVX NSCLC, 82.6%; in the experiment on SN12C renal, 84.1%. Moreover, the growth is 65.4% in the experiment on UO-31 renal; 74.2% in the experiment on TK-10 renal; 56.5% in the experiment with ACHN renal; 74.7% with CAKI-1 renal; 95% in the experiment on A498 renal; 96.2% in the experiment on CCRF-CEM leukemia. Further, the growth in the experiment on MOLT-4 leukemia was 85.7%.

For `COc1cccc2c1C(=O)c1c(O)c3c(c(O)c1C2=O)C[C@@](O)(C(=O)CO)C[C@@H]3O[C@H]1C[C@H](N)[C@@H](O)[C@H](C)O1`, the growth with HCT-15 colon was 40.5%; with HT29 colon, -14.8% (active); in the experiment with SNB-75 CNS, -66.2% (active); with SNB-19 CNS, 10%; with PC-3 prostate, -0.191% (active); with SK-MEL-5 melanoma it was -83.1% (active). In addition, the growth in the experiment with UACC-62 melanoma is -64.4% (active); in the experiment with LOX IMVI melanoma it was 0.955% (active); with SK-MEL-28 melanoma, -34.7% (active); in the experiment on SK-MEL-2 melanoma it was -72.9% (active); in the experiment with EKVX NSCLC, 3.85% (active); with SN12C renal, 10%. Further, the growth is 11.8% with UO-31 renal; 6.82% (active) in the experiment with TK-10 renal; -36.9% (active) in the experiment with ACHN renal; 25.1% with CAKI-1 renal; -67.3% (active) in the experiment on A498 renal; -20.5% (active) in the experiment on CCRF-CEM leukemia. Also, the growth in the experiment on MOLT-4 leukemia is -0.0958% (active).

Regarding `COc1ccc(CC(C)=C(c2ccc(OCCN(C)C)cc2)c2ccc(OCCN(C)C)cc2)cc1`, the growth in the experiment with HCT-15 colon was 62.8%; in the experiment with HT29 colon it was 39%; in the experiment with SNB-75 CNS, 81.6%; with SNB-19 CNS it was 80.1%; in the experiment with PC-3 prostate it was 70.8%; in the experiment on SK-MEL-5 melanoma it was 84.2%. The growth with UACC-62 melanoma is 39.1%; with LOX IMVI melanoma, 71.5%; in the experiment with SK-MEL-28 melanoma, 71.5%; with SK-MEL-2 melanoma, 108%; with EKVX NSCLC, 88.5%; in the experiment with SN12C renal it was 75.2%. The growth is 60.6% with UO-31 renal; 99.6% in the experiment with TK-10 renal; 98% with ACHN renal; 84% in the experiment with CAKI-1 renal; 17.1% in the experiment on CCRF-CEM leukemia; 64.6% in the experiment with MOLT-4 leukemia.

As to `COc1ccc(C2CC(c3cccc(Nc4ccncc4)c3)=NN2c2ccccc2)cc1` (stereo not given), the growth in the experiment on HCT-15 colon was -22.9% (active); in the experiment on HT29 colon, -3.3% (active); in the experiment with SNB-75 CNS it was 65.3%; in the experiment with SNB-19 CNS it was 84.3%; with PC-3 prostate it was 37.3%; in the experiment with SK-MEL-5 melanoma, 49.2%. For the same compound, the growth in the experiment with UACC-62 melanoma was 97%; in the experiment on LOX IMVI melanoma, 28.5%; with SK-MEL-28 melanoma it was -88.3% (active); with SK-MEL-2 melanoma, 71.7%; with EKVX NSCLC, 87.2%; in the experiment on UO-31 renal, 64.3%. In addition, the growth was 68.7% in the experiment on TK-10 renal; 51.5% in the experiment on CAKI-1 renal; 78% with A498 renal; 30.7% in the experiment on CCRF-CEM leukemia; 10.7% in the experiment with MOLT-4 leukemia.

Consider `COc1ccc(/C=C/C(=O)c2ccc(OC)c(OC)c2)cc1O`, for which the growth in the experiment on HCT-15 colon was 56.5%; with HT29 colon it was 63.8%; in the experiment on SNB-75 CNS, 86.1%; in the experiment with SNB-19 CNS, 82.1%; with PC-3 prostate, 82.4%; with SK-MEL-5 melanoma, 77.2%. In addition, the growth with UACC-62 melanoma was 87.1%; in the experiment on LOX IMVI melanoma it was 65.5%; with SK-MEL-28 melanoma, 101%; in the experiment with SK-MEL-2 melanoma it was 99.9%; in the experiment on EKVX NSCLC, 87.4%; with SN12C renal, 73.8%. The growth in the experiment on UO-31 renal is 63.9%; in the experiment on TK-10 renal it was 83.8%; in the experiment on ACHN renal, 86%; in the experiment with CAKI-1 renal, 62.9%; in the experiment on CCRF-CEM leukemia it was 62.5%; in the experiment on MOLT-4 leukemia, 67.2%.

For the compound `CCNC(=O)c1[nH]cc(-c2ccc(OC)cc2)c1-c1cc(OC)cc(OC)c1`, the growth is 68.6% with HCT-15 colon; 94.6% in the experiment with HT29 colon; 67% in the experiment on SNB-75 CNS; 84% with SNB-19 CNS; 84.2% in the experiment on PC-3 prostate; 61.1% in the experiment with SK-MEL-5 melanoma. For the same compound, the growth in the experiment on UACC-62 melanoma was 48.2%; in the experiment with LOX IMVI melanoma, 83.4%; with SK-MEL-28 melanoma it was 87.9%; in the experiment on SK-MEL-2 melanoma it was 98.6%; with EKVX NSCLC, 89.8%; with SN12C renal it was 85.4%. Besides, the growth was 77.4% in the experiment with UO-31 renal; 115% in the experiment on TK-10 renal; 67.3% in the experiment on ACHN renal; 59.9% in the experiment on CAKI-1 renal; 91.1% in the experiment with A498 renal; 94.5% in the experiment on MOLT-4 leukemia.
